# Test results reported in PubChem BioAssay (EPA / NIEHS).
# Activity calls are given as the source filed them. Rule for the calls: active = hit-call score of the fitted dose curve at least 0.9, where 1 is the maximum; inactive = score below 0.9.
# Target: Paired box protein Pax-6 (Homo sapiens) (UniProt P26367)
# Assay: ATG_Pax6_CIS: Attagene CIS-FACTORIAL HepG2 Assay for human Paired Box 6 (PAX6) (AID 2282956)
# Conditions: HepG2 CIS-FACTORIAL PAX6 reporter transcription, RNA readout; actives raise or lower the signal
# In short: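 Values derive from bidirectional curve fitting of reporter mRNA signal relative to DMSO. HepG2 cells bearing transfected cis-regulated MRTUs were exposed for 24 h; transcripts were read by RT-PCR and capillary electrophoresis.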
# Sequence of Paired box protein Pax-6 (Homo sapiens) (P26367 whole entry, looked up): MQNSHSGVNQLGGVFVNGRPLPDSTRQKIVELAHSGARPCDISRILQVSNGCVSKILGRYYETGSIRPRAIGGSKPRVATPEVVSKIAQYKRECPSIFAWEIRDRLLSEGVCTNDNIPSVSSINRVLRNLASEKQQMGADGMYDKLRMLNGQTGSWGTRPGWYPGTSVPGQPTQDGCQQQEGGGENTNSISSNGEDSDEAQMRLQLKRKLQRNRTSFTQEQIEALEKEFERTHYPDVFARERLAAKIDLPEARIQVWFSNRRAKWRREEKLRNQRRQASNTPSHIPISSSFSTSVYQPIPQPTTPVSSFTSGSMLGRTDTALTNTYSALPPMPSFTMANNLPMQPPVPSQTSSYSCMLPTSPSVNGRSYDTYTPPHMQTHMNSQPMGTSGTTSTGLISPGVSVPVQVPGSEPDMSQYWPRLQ
SMILES,outcome,AC50
O=[N+]([O-])c1ccc(Nc2ccc(Nc3ccccc3)c(S(=O)(=O)O)c2)c([N+](=O)[O-])c1,inactive,
CC(C)(C)c1n[nH]c(=S)n(N)c1=O,inactive,
CC(C)[C@H]1CC[C@@H](C)CC1=O,inactive,
COc1ccc(OC)c(OC)c1,inactive,
CCCCCC(=O)OCCc1ccccc1,inactive,
NC(N)=NC(=O)c1nc(Cl)c(N)nc1N,inactive,
O=C(O)Cc1cccc2ccccc12,inactive,
OC1OC[C@@H](O)[C@H](O)[C@H]1O (stereo partly specified),inactive,
CC(=O)OCc1ccc2c(c1)OCO2,inactive,
CCCC(=O)OCCC(C)CCC=C(C)C (stereo unspecified),inactive,
CCCCCCCCC=O,inactive,
CCC(O)CO (stereo unspecified),inactive,
O=C1NC(=O)c2ccccc21,inactive,
CC1(C)[C@H](C(=O)OCc2cccc(Oc3ccccc3)c2)[C@@H]1C=C(Cl)Cl,inactive,
CC1(C)OC[C@@H]2O[C@@]3(C(=O)O)OC(C)(C)O[C@H]3[C@@H]2O1,inactive,
CCCCc1ccc(N)cc1,inactive,
S=C(S)NCCNC(=S)S,inactive,
OCC(CO)(CO)COCC(CO)(CO)CO,inactive,
O=C(O)c1snc(Cl)c1Cl,,188 µM (active)
Cc1ccc(C(C)C)cc1O,inactive,
Nc1ccc(S(=O)(=O)O)c(N)c1,inactive,
CC(C)(CO)[N+](=O)[O-],inactive,
O=C[C@@H](O)[C@H](O)[C@H](O)CO,inactive,
CCCC/C=C\CCCCCCCCCC=O,inactive,
CCC(=O)OCc1ccccc1,inactive,
CO[Si](CCCn1c(=O)n(CCC[Si](OC)(OC)OC)c(=O)n(CCC[Si](OC)(OC)OC)c1=O)(OC)OC,inactive,
